According to PubChem BioAssay (NCATS):
Inconclusive results are not listed. The source made the active and inactive calls. Calls come from the whole dose curve; as a rule, active = well fitted curve in the direction sought with a large enough effect; inconclusive = small, poorly fitted or top-dose-only effect, or another doubt; inactive = no such curve, though single readings can be large; an effect the other way counts as inactive or inconclusive.

experiment: High Content Imaging Cell-Based qHTS for Inhibitors of the mTORC1 Signaling Pathway in MEF (Tsc2-/-, p53-/-) Cells (AID 2666); settings: at 38.3 µM (top of the series);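 note: percent of cells scored positive for phospho-rpS6 Ser235/236 immunostaining by imaging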
In short: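 Phospho-rpS6 (Ser235/236) immunofluorescence, normalized and scored as % positive cells using rapamycin and DMSO controls, was read in empty-vector Tsc2-/-, p53-/- MEFs after 24 h compound exposure at 37 C; propidium iodide counted cells.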

SMILES | outcome
CC(C)NCC(O)COc1ccc(COCCOC(C)C)cc1 (stereo not drawn) | inactive
NNCCc1ccccc1 | inactive
CC(C)(Sc1ccc(CCN(CCCCC2CCCCC2)C(=O)NC2CCCCC2)cc1)C(=O)O | inactive

experiment: High Content Imaging Cell-Based qHTS for Inhibitors of the mTORC1 Signaling Pathway in MEF Cells (AID 2667); settings: series mostly up to 38.3 µM;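 note: Tsc2-/- p53-/- MEFs stably re-expressing wild-type Tsc2 exposed 24 h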
In short: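 WT MEFs (Tsc2-/-, p53-/- re-expressing Tsc2), in DMEM + 10% FBS, were treated with compound for 24 h at 37 C. Cells were then fixed and stained for phospho-rpS6 Ser235/236 with propidium iodide as cell count. Values are % positive cells, with thresholds set against rapamycin-treated cells.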

SMILES | outcome
Nc1ncnc2nc(-c3ccc(N4CCOCC4)nc3)cc(-c3cccc(Br)c3)c12 | inactive
NC(N)=NC(=O)c1nc(Cl)c(N)nc1N | inactive
Cc1[nH]c(=O)c(C#N)cc1-c1ccc2nccn2c1 | inactive
O=c1n(CCCN2CCN(c3cccc(Cl)c3)CC2)nc2ccccn12 | inactive
Clc1cccc(Cl)c1NC1=NCCN1 | inactive
N[C@@H]1CONC1=O | inactive
c1ccc([C@H]2CN3CCSC3=N2)cc1 | inactive
CC(C[N+](C)(C)C)OC(N)=O (stereo not drawn) | inactive
NS(=O)(=O)c1cc2c(cc1Cl)NC=NS2(=O)=O | inactive
CCCC(CCC)C(=O)O | inactive
NC[C@H](O)c1ccc(O)c(O)c1 | inactive
CC(C)(C)NCC(O)c1ccc(O)c(CO)c1 (stereo not drawn) | inactive
Nc1nc2ccc(OC(F)(F)F)cc2s1 | inactive
O=C1CCc2cc(OCCCCc3nnnn3C3CCCCC3)ccc2N1 | inactive
Cc1cccc(-c2[nH]c(C(C)(C)C)nc2-c2ccc3nccnc3c2)n1 | inactive
Nc1nc2c(ncn2COCCO)c(=O)[nH]1 | inactive
Cn1cnc([N+](=O)[O-])c1Sc1ncnc2nc[nH]c12 | inactive
Cc1oncc1C(=O)Nc1ccc(C(F)(F)F)cc1 | inactive
Cc1ccc(N(CC2=NCCN2)c2cccc(O)c2)cc1 | inactive
C[C@]12CCC(=O)C=C1CC[C@@H]1[C@@H]2[C@@H](O)C[C@@]2(C)[C@H]1CC[C@]2(O)C(=O)CO | inactive
